TDP1 cell noCPT: qHTS for Inhibitors of human tyrosyl-DNA phosphodiesterase 1 (TDP1): qHTS in cells in absence of CPT. DT40 Tdp1-/- hTDP1 cells, no CPT, ATP luminescence, 48 h. Potency, µM (top dose mostly 46.2 µM), without a hit: top-dose activity change, negative = growth inhibition, usual class: inhibitors. 420,000 compounds, 15% hits; note: potency is the fitted concentration of half-maximal effect; nearly all actives have a fitted effect of over 55% in size
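Chicken DT40 Tdp1-/- cells complemented with human TDP1, screened without camptothecin (DMSO vehicle only), 400 cells/well. Compounds pin-transferred, cells incubated at 37 °C for at least 48 hr. Growth read as ATP-dependent luminescence (CellTiter-Glo, 30 min at RT).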
DT40 TDP1 CPT: growth inhibition of DT40 Tdp1-/-;hTDP1 cells with camptothecin (screen for TDP1 inhibitors); chicken DT40 Tdp1-/-;hTDP1 cells + 20 nM CPT, ATP luminescence, 48 h; Potency, µM (titrated, usually from 46.2 µM), for the others: top-dose activity change, negative = growth inhibition, hits mostly inhibitors; 420,000 compounds, 12% hits; note: potency is the fitted concentration of half-maximal effect; nearly all actives have a fitted effect of over 55% in size
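Cell growth measured by CellTiter-Glo luminescence after a minimum 48 h, 37 C compound exposure with 20 nM CPT in Tdp1-knockout DT40 cells stably expressing hTDP1, seeded 400/well; qHTS titration format.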
HT1080NT lethal: kills 2HG-producing HT-1080-NT fibrosarcoma cells. HT-1080-NT fibrosarcoma viability, CellTiter-Glo ATP luminescence, 48 h. Potency, µM (top dose mostly 46.1 µM), without a hit: at the top dose activity, negative = less viability, actives largely listed as cytotoxic. 360,000 compounds, 1.6% hits;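 note: NT is the 2HG producing partner of a matched IDH1 knockdown line; potency is the fitted concentration of half-maximal effect; 0% = DMSO-treated cells and -100% = media-only wells without cells; nearly all actives have a fitted effect of over 55% in size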
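Viability of the 2HG-overproducing fibrosarcoma line after 48 hours of compound exposure at 37 degrees C was determined by luminescence with CellTiter-Glo, and concentration-effect curves were then fitted and categorized.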
IL1B secr inh: inhibitors of inflammasome signaling (IL-1 beta secretion). activity change, % at 57.5 µM. 360,000 compounds, 4.7% hits. THP-1 LPS/ATP IL-1B secretion, AlphaLISA, 16 h; stronger effect = lower value; in the data active = activity change below about -50%; inconclusive = mostly about -30% to -49%
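Secreted IL-1B measured by AlphaLISA bead assay after 16 h compound exposure of THP-1 cells; compounds (final up to 57.5 uM) added 1 h before LPS (250 ng/mL) and ATP (1.25 mM) stimulation; lower signal means less secretion.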
HT1080 IDH1KD tx: HT-1080 IDH1 knockdown cell toxicity (counter line); HT-1080 IDH1 knockdown viability, ATP luminescence, 48 h; AID 686971; 360,000 compounds, 2% hits; Potency, µM (titrated, usually from 46.1 µM), for inactives: at the top dose activity, negative = toxicity, actives largely listed as cytotoxic;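 note: potency is the fitted concentration of half-maximal effect; 0% = DMSO wells and -100% = cell-free medium wells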
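Using the IDH1-knockdown HT-1080 line run in the same batch and compound series as the NT line, viability after 48 h at 37 °C was determined by CellTiter-Glo luminescence and expressed as % activity.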
Active calls of the source: *; ? = inconclusive; . = not tested or not shown. Hits are enriched below; roughly 19% of the tested compounds scored in any of these assays. Unless noted, calls come from the whole dose curve; as a rule, active = well fitted curve in the direction sought with a large enough effect; inconclusive = small, poorly fitted or top-dose-only effect, or another doubt; inactive = no such curve, though single readings can be large; an effect the other way counts as inactive or inconclusive. Unless noted, % is set by controls: 0 for no effect and ±100 for the full control effect.

SMILES | TDP1 cell noCPT | DT40 TDP1 CPT | HT1080NT lethal | IL1B secr inh | HT1080 IDH1KD tx
CSc1ccccc1NC(=O)CN(Cc1ccccc1)S(C)(=O)=O | -18% | 3% | 5% | -3 | 0%
C/C(=N\NC(=O)c1ccc(Cl)c(Cl)c1)c1ccc(Br)s1 | 1.5µM* | 1.5µM* | -1% | 6 | -6%
CCOC(=O)CCC(=O)Nc1ccc([N+](=O)[O-])cc1C | -5% | -5% | ? | -8 | 14%
COc1cc(=O)n2c(c1C(=O)NC(C)c1ccco1)CCN(Cc1ccnc3ccccc13)CC2 (stereo unspecified) | -11% | ? | . | . | .
COc1ccc(/C=C/C(=O)OCC(=O)Nc2cc(S(=O)(=O)N(C)C)ccc2Cl)cc1 | 0% | 3% | 17% | -4 | 18%
CCCCN(C)CCNC(=O)CN1C(=O)CSc2ccc(S(=O)(=O)N3CCCC3)cc21 | 3% | 0% | 3% | -8 | 9%
Cc1cccc(N(C)C(=O)CSc2nc3ncccc3o2)c1 | ? | -28% | . | . | .
Cc1cc(C)cc(NC(=O)C2CCN(S(=O)(=O)c3cccc(-c4noc(C)n4)c3)CC2)c1 | 21µM* | 16µM* | . | . | .
Cc1ccc(OCC(=O)N(C)CC(=O)Nc2ccc(F)c(F)c2F)cc1 | -3% | -25% | -3% | -65* | -5%
Cc1cc(=O)oc2cc(O[C@@H]3O[C@H](C(=O)O)[C@@H](O)[C@H](O)[C@H]3O)ccc12 | -4% | 15% | . | . | .
CCCOc1ccccc1OCC(=O)Nc1cccc(S(=O)(=O)NC2=NCCC2)c1 | 15µM* | ? | -1% | -9 | -2%
Cc1cc(C)c(C(=O)C(C)OC(=O)c2ccccn2)cc1C (stereo unspecified) | 5% | 0% | 27% | 15 | 24%
COc1ccccc1Nc1nn2c(=O)c3ccc(C(=O)N4CCCC(C)C4)cc3nc2s1 (stereo unspecified) | 23µM* | 12µM* | -6% | -4 | -17%
CCOc1ccccc1NC(=O)CSC1=Nc2ccccc2C2=NC(CC(=O)NC3CCCCC3)C(=O)N12 (stereo unspecified) | 21µM* | 21µM* | . | . | .
COCCNCC(=O)N1CCCCCC1 | -1% | 10% | 23% | 1 | 11%
Cc1ccc(-c2cc(-c3coc4ccc(Cl)cc4c3=O)c3c(n2)-c2ccccc2OC3)cc1 | 0% | 6% | . | . | .
O=C1c2cnc3nc(SCc4ccccc4)nn3c2CC2c3ccccc3CCN12 (stereo unspecified) | 18µM* | ? | -22% | 0 | 1%
COc1ccc(Nc2nc(-c3ccccc3F)nc3ccccc23)cc1OC | 15µM* | 15µM* | -9% | -61* | -8%
Cc1cc(C)n(-c2ccc(C(=O)N3CCN(S(=O)(=O)c4ccc(Br)cc4Cl)CC3)cc2)n1 | 16µM* | 23µM* | -24% | ? | -23%
CCN(CC)S(=O)(=O)c1cccc(NC(=O)CCSc2ccc(Cl)cc2)c1 | 21µM* | 16µM* | -26% | 2 | -25%
O=C(CC(c1cccs1)N1Cc2ccccc2C1=O)Nc1ccccc1F (stereo unspecified) | 21µM* | ? | . | . | .
Cc1nc(C#N)c(N/N=C/c2c(F)cccc2Cl)o1 | ? | -7% | 20% | -23 | 6%
CC(=O)Nc1ccc(Oc2cnc3ccccc3n2)cc1 | ? | ? | 2.3µM* | 24 | 2.6µM*
CC1CCCC(NC(=O)CSc2ccc(F)cc2)C1C (stereo unspecified) | 3% | -2% | -7% | -8 | -8%
